What all share (experiment): NCI-60 one-dose screen, 48 h (100 = growth as untreated, 0 = no growth, -100 = all killed)
Common to all, as to settings: 10 µM unless noted

Experiment [1] has as its system HCT-15 colon.
Experiment [2] relates to HT29 colon.
Experiment [3] relates to SNB-75 CNS.
Experiment [4] has as its system SNB-19 CNS.
Experiment [5] has as its system U251 CNS.
In experiment [6] the test system is PC-3 prostate.
The subject of experiment [7] is SK-MEL-5 melanoma.
For experiment [8], the system named is UACC-62 melanoma.
Experiment [9] has as its system LOX IMVI melanoma.
Experiment [10] deals with SK-MEL-28 melanoma.

The structures appear in SMILES notation. This is part of a sample that, as a whole, favours compounds with a hit. Of some 83,000 tested, about 20% had one in any assay.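 Compound tested at a single concentration for 48 hours in 96-well plates; a percent growth value below 10 was scored as active.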 Values without a mark were called inactive. Activity calls are given as the source filed them.

With `COc1ccc2nc(-c3ccc(Cl)cc3)cc(-c3nnc(SC/C(=N/O)c4ccccc4)o3)c2c1`, the growth in experiment [1] is 48.3%; in experiment [2], 27%; in experiment [3], 84.8%; in experiment [4] it was 68.4%; in experiment [5], 17.3%; in experiment [6] it was 30%. The growth in experiment [7] was 25.9%; in experiment [8] it was 49.1%; in experiment [9], 44.2%; in experiment [10], 44.2%.
Consider `COc1ccc(-c2nnc(N3CCN(C(=O)CN4CCN(c5ccccc5)CC4)CC3)nc2-c2ccc(OC)cc2)cc1`, for which the growth was 18.5% in experiment [1]; 3.46% (active) in [2]; 49.9% in experiment [3]; 53.5% in [4]; 37% in experiment [5]; 7.93% (active) in experiment [6]. The growth is 8.21% (active) in experiment [7], 52.1% in [8], 41.2% in experiment [9] and 56.5% in [10].
As to `O=C1NCc2ccc3c(-c4cccc(Cl)c4)c[nH]c3c21`, the growth was 27.2% in experiment [1]; 7.64% (active) in experiment [2]; 13.2% in experiment [3]; 28.6% in [4]; 16.3% in [5]; 17.2% in experiment [6]. Besides, the growth in experiment [7] is 31.2%; in [8] it was 27%; in experiment [9], 35%; in [10], 62.2%.
As to `C#C[C@@]1(O)[C@@H](CO)O[C@@H](n2cc(Cl)c3c(N)ncnc32)[C@@H]1O`, the growth was 1.65% (active) in experiment [1]; 5.79% (active) in [2]; -42.4% (active) in experiment [3]; 2.86% (active) in [4]; -6.87% (active) in experiment [5]; -17.3% (active) in experiment [6]. Also, the growth in experiment [7] is -61% (active); in [8], -54.2% (active); in [9], -72.5% (active); in [10], 42.6%.
As to `CCOCc1cc(C(C)(C)C)ccc1O`, the growth is 104% in [1]; 94.6% in [2]; 87.4% in experiment [3]; 98.3% in experiment [4]; 94% in [5]; 93.7% in experiment [6]. The growth in experiment [7] was 99.5%; in experiment [8], 94.4%; in [9], 96.5%; in experiment [10], 106%.
For the compound `COC1=CC2C=C(C3N(c4ccccc4)NC(=O)[C@@H]4CCCN34)C(=O)NC2C=C1` (stereo not given in full), the growth was 101% in experiment [1]; 102% in [2]; 85% in [3]; 104% in [4]; 110% in [5]; 102% in [6]. The growth in experiment [7] is 102%; in experiment [8], 104%; in experiment [9] it was 92.8%; in experiment [10], 108%.
In the case of `CCCCc1n(Cc2ccc3ccccc3c2)c2ccccc2[n+]1Cc1ccc2ccccc2c1`, the growth in experiment [1] is -89.2% (active); in experiment [2], -74.8% (active); in [3], -9.62% (active); in experiment [4] it was -92.5% (active); in experiment [5] it was -87.2% (active); in experiment [6] it was -76.8% (active). The growth is -100% (active) in experiment [7], -92.3% (active) in [8], -93.5% (active) in experiment [9] and -92.9% (active) in [10].
With `Cc1nnc(/N=C2\NC(=O)/C(=C/c3ccc(N(C)C)cc3)S2)s1`, the growth in experiment [1] is 47.7%; in experiment [2], 106%; in experiment [3] it was 67.5%; in experiment [4] it was 80.1%; in [5], 72.1%; in experiment [6], 57.8%. Also, the growth is 42.7% in [7], 74.9% in [8], 64.6% in [9] and 69.2% in experiment [10].
Take `C=C1C(=O)O[C@H]2[C@H]1CC/C(COC(=O)NCC(=O)Nc1ccc(OC)c(C(N)=O)c1O)=C\CC[C@@]1(C)O[C@@H]21`: the growth was 91.2% in experiment [1]; 18.8% in experiment [2]; 76.9% in experiment [3]; 73.9% in experiment [4]; 62.6% in experiment [5]; 85.7% in experiment [6]. The growth in [7] is 76.4%; in experiment [8] it was 42.8%; in experiment [9], 55.8%; in experiment [10] it was 47.9%.
Regarding `CCN(CC)c1ccc2c(c1)Oc1nc(N)c(C#N)c(N)c1C2Sc1ccc(OC)cc1` (stereo not given), the growth in [1] was 2.89% (active); in experiment [2], -61.6% (active); in experiment [3], -10% (active); in experiment [4], 20.9%; in experiment [5], -36.4% (active); in [6], 1.15% (active). For the same compound, the growth is 1.93% (active) in experiment [7], -16.9% (active) in experiment [8], -63.6% (active) in experiment [9] and 29.3% in [10].
Turning to `O=C(CCCC(=O)Nc1ccc(-n2nnc3cc(Cl)c(Cl)cc32)cc1)Nc1ccc(-n2nnc3cc(Cl)c(Cl)cc32)cc1`, the growth in experiment [1] was 74.1%; in [2], 43.8%; in experiment [3] it was 30.4%; in [4], 29.8%; in experiment [5] it was 28.7%; in experiment [6], 19.4%. In addition, the growth in experiment [7] was 42.2%; in experiment [8], 30.8%; in [9] it was 50.9%; in experiment [10] it was 57.9%.
As for `COc1cc(-c2cn(-c3ccc(Cl)c(Cl)c3)c(=O)[nH]2)cc(OC)c1OC`, the growth was 103% in [1]; 102% in experiment [2]; 104% in experiment [3]; 81.6% in experiment [4]; 95.6% in [5]; 104% in experiment [6]. For the same compound, the growth is 101% in [7], 95.3% in experiment [8], 97.7% in experiment [9] and 110% in experiment [10].
Turning to `COc1ccc2nc(-c3ccc(Cl)cc3)cc(-c3nnc(SCC(=O)Nc4ccc(/C(C)=N\O)cc4)o3)c2c1`, the growth in [1] is 23.6%; in experiment [2], 24.5%; in [3], 39.9%; in experiment [4], -18.2% (active); in [5] it was -15.2% (active); in experiment [6] it was 13.7%. Also, the growth in [7] is 71.5%; in experiment [8], 45.2%; in experiment [9] it was 25.3%; in [10], 72.6%.
As to `CC1CCN(CCCCCOc2ccc3oc4cc(Cl)ccc4c(=O)c3c2)CC1`, the growth in [1] was -16.9% (active); in experiment [2], 5.89% (active); in experiment [3], 74.7%; in experiment [4] it was 80.9%; in experiment [5], 54.3%; in experiment [6], 64.3%. Besides, the growth in experiment [7] was -72.2% (active); in experiment [8], -51% (active); in experiment [9] it was -25.6% (active); in experiment [10], 57.5%.
Take `[2H]c1cc2c(c([2H])c1F)/C(=C/c1[nH]c(C)c(C(=O)NCCN(CC)CC)c1C)C(=O)N2`: the growth was 29.9% in experiment [1]; 19% in experiment [2]; 50.4% in experiment [3]; 85.4% in experiment [4]; 66.5% in [5]; 28.3% in [6]. Further, the growth in [7] is 51%; in experiment [8] it was 67%; in [9], 26.5%; in experiment [10], 64.7%.
Take `c1ccc(-c2n(Cc3ccc4ccccc4n3)cc[n+]2Cc2ccc3ccccc3c2)cc1`: the growth is 70.5% in experiment [1]; -9.68% (active) in experiment [2]; 3.74% (active) in experiment [3]; 9.86% (active) in experiment [4]; 8.14% (active) in experiment [5]; 1.28% (active) in experiment [6]. Also, the growth in experiment [7] was -95.2% (active); in [8], -46.2% (active); in experiment [9], -25.9% (active); in experiment [10], 0.22% (active).
On to `C[C@H](Oc1cc(-c2cnn(C3CCNCC3)c2)cnc1N)c1c(Cl)ccc(F)c1Cl`, for which the growth in experiment [1] was 43.2%; in [2] it was 12.4%; in experiment [3], 76.3%; in [4], 65.6%; in experiment [5], 37.6%; in [6], 45.9%. The growth is 59% in experiment [7], 60.2% in experiment [8], 8.87% (active) in [9] and -46.5% (active) in [10].
As to `Sc1cccc2cccnc12`, the growth in experiment [1] was 30.1%; in experiment [2] it was 15.8%; in experiment [3], 52.8%; in experiment [4] it was 42.7%; in [5], 23.2%; in experiment [6] it was 43.7%. The growth in [7] was -10.9% (active); in [8] it was -3.89% (active); in experiment [9] it was 7.92% (active); in [10] it was 36.3%.
With `CSc1nc(-c2cccs2)c2c(N)[nH]nc2n1`, the growth was 99.6% in experiment [1]; 93.2% in experiment [2]; 93.7% in [3]; 106% in experiment [4]; 98.9% in experiment [5]; 93.6% in experiment [6]. Besides, the growth in experiment [7] is 101%; in experiment [8], 93.7%; in experiment [9] it was 93.3%; in experiment [10] it was 114%.
For the compound `COc1cc(C2CC(c3ccc(Nc4nc(NCCO)nc(NCCO)n4)cc3)=NN2c2cc(Cl)cc(Cl)c2)cc(OC)c1OC` (stereo not given), the growth is 16.3% in experiment [1]; -47% (active) in experiment [2]; -14.6% (active) in experiment [3]; 17.4% in experiment [4]; -36.2% (active) in experiment [5]; -42.1% (active) in experiment [6]. Also, the growth is -45.8% (active) in [7], 2.21% (active) in experiment [8], -60.2% (active) in experiment [9] and -70% (active) in [10].
For the compound `O=C(O)CCNC1CCCCC1`, the growth in experiment [1] was 99.4%; in experiment [2] it was 106%; in experiment [3], 90.3%; in [4], 91.2%; in experiment [5] it was 94.2%; in experiment [6], 94.8%. In addition, the growth in experiment [7] was 108%; in experiment [8], 100%; in experiment [9] it was 94.1%; in [10], 100%.

The values are drawn from PubChem BioAssay (NCI).
